Measurements reported in PubChem BioAssay AID588689 (Southern Research Specialized Biocontainment Screening …, 2011).
The campaign covered roughly 340,000 compounds. About 1,000 (0.29%) were called active. No stated cut-off is given here; in the data, inconclusive means inhibition above about 29% without an active follow-up result; inactive means below that. Not all results are given here. Potency and affinity values are given separately.

Target: Genome polyprotein (Dengue virus type 2 (strain 16681-PDK53)) (UniProt P29991)
Assay: Dengue-2 NS5 methyltransferase inhibitors, primary screen, biochemical, confirmation dose response (AID 588689)
Settings: Dengue-2 NS5 methyltransferase capping enzyme assay, at 25 µM, stronger effect = higher value
[1] = measured here: pilot screen replicate inhibition

For `O=C(Nc1ccccc1N1CCCCC1)c1cc(S(=O)(=O)N2CCOCC2)ccc1Cl`, the inhibition was -0.73% (inactive).

`C#CC[N+](C)(C)CC#Cc1ccccc1` was tested, and the inhibition was -1.48% (inactive).

In the case of `O=C1CC(c2ccccc2)CC(O)=C1C=NCc1ccc(Cl)c(Cl)c1` (centres undefined), the inhibition is reported as 3.34% (inactive).

In the case of `CC1(C)CC(=O)C(C(N)=NC(=O)c2ccccc2)=C(O)C1`, the inhibition is reported as 0% (inactive).

With `CC(=O)c1c(C)[nH]c(C(=O)OCC(=O)N2CCc3ccccc32)c1C` the inhibition was -4.77% (inactive).

In the case of `CCCCc1cc(=O)oc2cc(OCC(=O)N3CCc4ccccc43)ccc12`, the inhibition is reported as -4.8% (inactive).

In the case of `CCc1ccc(N2C(=O)CC(Cn3nc(C)cc3C)C2=O)cc1` (centres undefined), the inhibition is reported as -5.48% (inactive).

In the case of `CN(C)S(=O)(=O)c1cccc(NC(=O)/C=C/c2ccc(S(=O)(=O)N3CCOCC3)cc2)c1`, the inhibition is reported as -0.74% (inactive).

For `CC1=NN(c2ccc(C(=O)O)cc2)C(=O)/C1=C/c1ccc(-c2ccccc2F)o1`, the inhibition was 51.9% (inactive).

`CCOC(=O)c1ccc(N2N=C(C)/C(=C/C=C/c3ccco3)C2=O)cc1` was tested, and the inhibition was 10.2% (inactive).

`COC(=O)c1ccccc1-c1ccc(/C=C2\C(=O)N(c3ccccc3)N=C2c2ccccc2)o1` was tested, and the inhibition was 1.6% (inactive).

In the case of `CC1=NN(c2cccc(C(=O)O)c2)C(=O)/C1=C\C=C\c1ccco1`, the inhibition is reported as 19.1% (inactive).

With `O=C(c1ccccc1[N+](=O)[O-])N1CCCC(C(=O)N2CCCCCC2)C1` (centres undefined) the inhibition was 0% (inactive).

In the case of `C=CCSc1nnc(NC(=O)c2nc(SCC)ncc2Cl)s1`, the inhibition is reported as -6.43% (inactive).

In the case of `CCCSc1nnc(NC(=O)c2nc(SC)ncc2Cl)s1`, the inhibition is reported as 0% (inactive).

For `O=C(Nc1ccc(F)cc1)c1nc(S(=O)(=O)Cc2ccccc2)ncc1Cl`, the inhibition was -51.9% (inactive).

With `CCc1ccc(NC(=O)c2nc(S(=O)(=O)Cc3ccccc3)ncc2Cl)cc1` the inhibition was -51.9% (inactive).

For `COc1ccc([N+](=O)[O-])cc1NC(=O)CCN1CCOCC1`, the inhibition was -1.96% (inactive).

For `COc1ccc(N(CC(=O)N/N=C/c2ccc(-c3ccc([N+](=O)[O-])cc3)o2)S(=O)(=O)c2ccc(C)cc2)cc1Cl`, the inhibition was -4.14% (inactive).

With `O=C(c1ccc(N2C(=O)c3ccccc3C2=O)cc1)N1CCN(S(=O)(=O)c2ccccc2F)CC1` the inhibition was -0.55% (inactive).

In the case of `O=C(CCC(=O)Nc1cccc(Cl)c1)N/N=C/c1cc([N+](=O)[O-])ccc1O`, the inhibition is reported as -2.94% (inactive).

In the case of `CN1CCCC(OC(=O)c2ccc(C(C)(C)C)cc2)C1` (centres undefined), the inhibition is reported as -4.27% (inactive).

For `CCOC(=O)C1C(=O)CC(C)(O)C(C(=O)OCC)C1c1cccc(OC)c1` (centres undefined), the inhibition was -3.38% (inactive).

With `CCNCc1cc(OCC)c(OCC(=O)NCCc2ccccc2)cc1Cl` the inhibition was -2.77% (inactive).

For `CCCn1c(N)c(C(=O)CSc2nc3ncc(Cl)cc3[nH]2)c(=O)[nH]c1=O`, the inhibition was -2.94% (inactive).

With `Cc1ccc(S(=O)(=O)N2[C@@H](c3cccc(Cl)c3)C(C(=O)O)=CC[C@H]2c2cccc(C)c2)cc1` the inhibition was 20.8% (inactive).

With `Cc1ccc(S(=O)(=O)N2[C@@H](c3ccc(Cl)cc3)C(C(=O)O)=CC[C@H]2c2cccc(Cl)c2)cc1` the inhibition was 22.7% (inactive).

`Cc1ccc([C@H]2C(C(=O)O)=CC[C@@H](c3cccc(Cl)c3)N2S(=O)(=O)c2ccc(C)cc2)cc1` was tested, and the inhibition was 16.6% (inactive) and the inhibition [1] was 2.77%.

`Cc1ccc(S(=O)(=O)N2[C@@H](c3ccccc3)C(C(=O)O)=CC[C@H]2c2cccc(Cl)c2)cc1` was tested, and the inhibition was -2.4% (inactive).

With `Cc1ccc(S(=O)(=O)N2[C@@H](c3ccc(Cl)cc3)C(C(=O)O)=CC[C@H]2c2ccc(C(C)C)cc2)cc1` the inhibition was 25.9% (inactive).

In the case of `Cc1ccc(S(=O)(=O)N2[C@@H](c3cccc(Cl)c3)C(C(=O)O)=CC[C@H]2c2ccc(Cl)cc2)cc1`, the inhibition is reported as 20.7% (inactive).

`COc1ccc([C@@H]2CC=C(C(=O)O)[C@H](c3cccc(Cl)c3)N2S(=O)(=O)c2ccc(Cl)cc2)cc1` was tested, and the inhibition was 16% (inactive).

`Cc1ccc(S(=O)(=O)N2[C@@H](c3ccccc3)C(C(=O)O)=CC[C@H]2c2ccc(C(C)C)cc2)cc1` was tested, and the inhibition was 21.6% (inactive).

With `O=C(NCCCN1CCCC1=O)c1cccc(N2CCCC2=O)c1` the inhibition was -1.47% (inactive).

In the case of `CN(C)S(=O)(=O)c1ccc(C(=O)OCC(=O)c2ccc(OC(F)F)cc2OC(F)F)cc1`, the inhibition is reported as 2.08% (inactive).

For `CCCN1CCN(C(=O)c2ccc(CS(=O)c3ccc(F)cc3)o2)CC1` (centres undefined), the inhibition was -6.18% (inactive).

In the case of `O=S(=O)(NCc1cccc(C(F)(F)F)c1)NCc1ccccc1F`, the inhibition is reported as -7.25% (inactive).

For `CCn1c(SCc2nc3ccccc3c(=O)[nH]2)nnc1-c1ccncc1`, the inhibition was 3.13% (inactive) and the inhibition [1] was -0.31%.

With `CCCCn1c(N)c(N(CCOC)C(=O)CCc2ccc(OC)cc2)c(=O)[nH]c1=O` the inhibition was -2.18% (inactive).

`Cc1ccc(Cc2nc(-c3ccncc3)no2)cc1` was tested, and the inhibition was -1.78% (inactive).

In the case of `CCN(CC)Cc1cc(C(C)=O)ccc1O`, the inhibition is reported as -1.36% (inactive).

`CN(C)Cc1cc(O)c(CN(C)C)cc1O` was tested, and the inhibition was 24.7% (inactive).

For `COc1ccc(N=Nc2ccc(N)nc2N)cc1`, the inhibition was 1.3% (inactive).

With `Nc1nc(N)c(N=Nc2ccc(C(=O)O)cc2)c(N)n1` the inhibition was 0.65% (inactive).

`COc1cc2cc(CCCOC(=O)c3ccc(Br)cc3)oc(=O)c2cc1OC` was tested, and the inhibition was 8.18% (inactive).

For `COc1cc(C(CC(=O)Nc2ccc(C)cn2)N2Cc3ccccc3C2=O)cc(OC)c1OC` (centres undefined), the inhibition was -5.88% (inactive).

For `Cc1ccc(C(=O)C(C)OC(=O)C2CCN(c3ccc(C(F)(F)F)cn3)CC2)cc1` (centres undefined), the inhibition was -0.72% (inactive).

`CNC(=O)C1CC(=O)N(CCc2ccc(C)cc2)C1` (centres undefined) was tested, and the inhibition was -3.31% (inactive).

For `Cc1noc(C(=O)Nc2ccccc2C(F)(F)F)c1Cl`, the inhibition was -9.68% (inactive).

In the case of `O=C(Cc1ccccc1)NN1C(=O)/C(=C/c2ccc(C(=O)O)cc2)SC1=S`, the inhibition is reported as 27% (inactive).

With `Cc1ccc(S(=O)(=O)NN2C(=O)/C(=C\c3ccc(Cl)cc3)SC2=S)cc1` the inhibition was -1.66% (inactive).

In the case of `O=C1/C(=C/c2ccc(O)c(O)c2)SC(=S)N1Nc1ccccc1`, the inhibition is reported as -21.8% (inactive).

With `CC(=O)NN1C(=O)/C(=C\c2ccc(C)cc2)SC1=S` the inhibition was -6.43% (inactive).

In the case of `COc1ccc(/C=C2/SC(=S)N(NS(=O)(=O)c3ccccc3)C2=O)cc1`, the inhibition is reported as 21.2% (inactive).

For `O=C(O)c1ccc(/C=C2\SC(=S)N(NC(=O)c3ccccc3)C2=O)cc1`, the inhibition was 8.49% (inactive).

In the case of `COc1ccc(/C=C2/SC(=S)N(n3c(C)ccc3C)C2=O)cc1`, the inhibition is reported as -3.19% (inactive).

With `CCN1CCCC(NC(=O)c2cc([N+](=O)[O-])ccc2OC)C1` (centres undefined) the inhibition was -5.8% (inactive).

For `O=C(CSc1ccccc1)N1CCCC(N2CCN(c3ccc(F)cc3)CC2)C1` (centres undefined), the inhibition was 1.77% (inactive).

With `Nn1c(Cc2ccccc2F)nnc1SCC(=O)Nc1cccc(S(=O)(=O)NC2=NCCCCC2)c1` the inhibition was -0.76% (inactive).

In the case of `COc1ccc(CNS(=O)(=O)NCc2ccc(C)cc2)cc1OC`, the inhibition is reported as -10.9% (inactive).

In the case of `COCCNC(=O)C1CC2Cn3c(nc4cc5ccccc5cc43)C2N1C` (centres undefined), the inhibition is reported as -1.6% (inactive).

`C=C(C)C(=O)NNc1ccccc1` was tested, and the inhibition was 0% (inactive).

`O=C(Cc1ccc(Cl)cc1)N/N=C/c1ccncc1` was tested, and the inhibition was -1.47% (inactive).

`Cc1noc(C)c1COc1ccc(C(=O)OCC(=O)Nc2cccc(S(=O)(=O)N3CCOCC3)c2)cc1` was tested, and the inhibition was 0.96% (inactive).

With `O=C(O)c1ccccc1/C=N/NC(=O)C1CCCC1` the inhibition was -8.46% (inactive).

With `COc1cc(/C=C2/SC(=S)NC2=O)ccc1OS(=O)(=O)c1ccc(C)cc1` the inhibition was 9.96% (inactive).

For `COc1ccc(OC)c(/C=C2\SC(=S)N(NS(=O)(=O)c3ccc(C)cc3)C2=O)c1`, the inhibition was 40.5% (inactive).

With `CCOc1ccc(/C=N/NS(=O)(=O)c2ccc(C)cc2)cc1OC` the inhibition was -1.16% (inactive).

`COc1cc(/C=C2\SC(=S)N(CC(=O)O)C2=O)ccc1OS(=O)(=O)c1ccc(C)cc1` was tested, and the inhibition was 22.7% (inactive).

In the case of `CCOc1ccc(/C=C2\SC(=S)N(Nc3ccccc3)C2=O)cc1OC`, the inhibition is reported as 8.01% (inactive).

With `COc1ccc(/C=C2/SC(=O)N(NS(=O)(=O)c3ccccc3)C2=S)cc1OC` the inhibition was 15.7% (inactive).

For `O=C1[C@H]2[C@@H](c3ccccc3)N[C@]3(CCCN(Cc4ccc(Cl)cc4)C3=O)[C@H]2C(=O)N1Cc1ccccc1`, the inhibition was -4.41% (inactive).

For `CC(=O)C1N=NCC1c1ccccc1` (centres undefined), the inhibition was 0.78% (inactive).

For `O=C(CSc1ccc(-c2ccc(F)cc2)nn1)NC1CCCCC1`, the inhibition was -4.13% (inactive).

With `COCc1cc(=O)n2[nH]c(C)cc2n1` the inhibition was -5.47% (inactive).

For `CC1CCN(S(=O)(=O)c2ccc3[nH]c(=O)[nH]c3c2)CC1`, the inhibition was -10.8% (inactive).

`COc1ccc(C(=O)/C=C/c2ccsc2)cc1CSCC(=O)O` was tested, and the inhibition was 6.74% (inactive).

`COc1ccc(C(=O)/C=C/c2ccc(OCc3ccccc3)cc2)cc1CSCC(=O)O` was tested, and the inhibition was 11.7% (inactive).

`COc1ccc(CCC(=O)OCC(=O)c2ccc[nH]2)cc1OC` was tested, and the inhibition was 1.46% (inactive).

For `CSc1nccn1CC(=O)Nc1ccc(F)cc1`, the inhibition was -6.45% (inactive).

In the case of `CCc1ccccc1NC(=O)NC1CC2CCC(C1)N2Cc1ccco1` (centres undefined), the inhibition is reported as -3.12% (inactive).

For `CCCCCCC(=O)O`, the inhibition was -2.09% (inactive).

`CCCC(N)CCCCCC(=O)O` (centres undefined) was tested, and the inhibition was -9.35% (inactive).

`CCNc1nc(NCC)n2c(SCC(=O)NC34CC5CC(CC(C5)C3)C4)nnc2n1` was tested, and the inhibition was -8.01% (inactive).

For `N#CC(c1ccccn1)c1ncc(C(F)(F)F)cc1Cl` (centres undefined), the inhibition was -2.95% (inactive).

For `CCCCn1c(N)c(-c2nc3ccccc3s2)c2c([N+](=O)[O-])nn(CC)c(=O)c21`, the inhibition was -3.23% (inactive).

For `Cc1nc([N+](=O)[O-])c(Sc2nc3ccccc3n2C)n1Cc1ccccc1`, the inhibition was 11.5% (inactive).

In the case of `Cn1c(C(C#N)C(=O)c2sc3ccccc3c2Cl)nc2ccccc21` (centres undefined), the inhibition is reported as -3.45% (inactive).

`O=[N+]([O-])c1ccc(CC(Cl)c2ccccn2)cc1` (centres undefined) was tested, and the inhibition was 0.78% (inactive).

`CCCCCn1c(N)c(-c2nc3ccccc3s2)c2c([N+](=O)[O-])nn(CC)c(=O)c21` was tested, and the inhibition was -4.79% (inactive).

For `CCCn1nc([N+](=O)[O-])c(C(C#N)c2nc3ccccc3s2)c(Cl)c1=O` (centres undefined), the inhibition was 27.6% (inactive).

In the case of `CCCCn1c(N)c(-c2nc3ccccc3o2)c2c([N+](=O)[O-])nn(CC)c(=O)c21`, the inhibition is reported as -0.74% (inactive).
